# The list is not random: actives were taken first. Their share in the collection is about 21%.
# Shiga toxin inh: inhibitors of Shiga toxin in Vero cells. Vero cells, Shiga toxin protein synthesis inhibition reporter. inhibition, % at 38.7 µM. 290,000 compounds, 9.2% hits; in the data active = inhibition mostly above about 28%, no sharp cut-off; inactive = mostly below about 43%; also: 0% is about no effect
# CHX counter: counter-screen hit for Shiga toxin inhibitors, cycloheximide; cell reporter, cycloheximide protein synthesis inhibition counterscreen; max response, %; 300,000 compounds, 12% hits; AID 2314; in the data active = max response mostly above about 13%, no sharp cut-off; inactive = mostly below about 14%; also: read at 38.3 µM for the half of the compounds with a filed dose; 0% is about no effect
# Pf growth 96h: P. falciparum growth inhibition at 96 hour, primary screen for plastid delayed-death inhibitors | P. falciparum luciferase reporter growth, 96 h | Potency, µM (titrated, usually from 28.7 µM), without a hit: top-dose activity change, negative = inhibition, hits mostly inhibitors | 320,000 compounds, 6.9% hits | AID 504834; also: potency is read from the fitted curve at half-maximal effect; % is scaled to controls: 0 for no effect and ±100 for the full control effect
#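 Luminescence readout: decreased luciferase signal marks inhibited growth of reporter-expressing P. falciparum in infected red cells (2% hematocrit, 0.05% parasitemia final), exposed to compound two generations (96 h, 37 C, 5% CO2).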
# Pf growth 48h: P. falciparum growth inhibition at 48 hours (one generation); P. falciparum luciferase growth in erythrocytes, 48 h; Potency, µM (highest dose often 28.7 µM), for the others: at the top dose activity change, negative = inhibition, most hits filed as inhibitors; 310,000 compounds, 5.9% hits; AID 504832; also: potency is read from the fitted curve at half-maximal effect; % is scaled to controls: 0 for no effect and ±100 for the full control effect
#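 First compound was added to culture medium, then infected red cells at 0.1% parasitemia and 2% hematocrit (final). After incubation at 37 C under 5% CO2, luciferase detection reagent was dispensed and light output recorded.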
# * marks the source's active call; other numbers are inactive results; ? = inconclusive; / = no result shown; [ ] = dose if it differs, or a comment. Unless noted, calls follow the shape of the dose curve; as a rule, active = well fitted inhibition curve with a large enough effect; inconclusive = small, poorly fitted or top-dose-only effect, or another doubt; inactive = no such curve, though single readings can be large or run the other way.
SMILES,Shiga toxin inh,CHX counter,Pf growth 96h,Pf growth 48h
CC(CSC(=O)c1ccccc1)C(=O)N1C[C@@H](Sc2ccccc2)C[C@H]1C(=O)O (stereo partly specified),/,/,-0.1%,-1.6%
O=C(CSc1nnnn1C1CCCCC1)NCCc1ccccc1,42.4*,62.3*,/,44.1%
Cn1c(-c2ccc(F)cc2)cnc1NCc1cccc(F)c1,44.7,18.5,-56.6%,5.0%
O=C(COc1coc(CN2CCN(c3ccccc3F)CC2)cc1=O)NCC1CCCO1 (stereo unspecified),/,/,?,4.4%
Cc1cc(C(=O)CN2C(=O)NC3(CCCc4ccccc43)C2=O)c(C)n1Cc1cccs1 (stereo unspecified),17.2,7.0,/,/
N#CC1=C(N)S[C@H](C(=O)C23CC4CC(CC(C4)C2)C3)[C@H]1c1ccncc1,-4.9,-2.0,4.65µM*,10.4µM*
Cc1nnc2c(NCCc3ccccc3)nc3ccccc3n12,-9.1,-5.7,?,13.4%
O=C(O)c1cccc(NC(=O)c2ccc(N3C(=O)c4ccc(C(=O)Nc5cccc(C(=O)O)c5)cc4C3=O)cc2)c1,36.4,1.6,34.8%,26.4%
COC(=O)c1cccc(NC(=O)CCc2ccccc2)c1,57.5*,57.6*,-6.5%,103.5%
COc1cc(/C=C2\SC(c3ccc(C)cc3)=NC2=O)ccc1O,52.1*,23.5*,?,?
CC(=O)c1ccc(Nc2cc(C)nc3c(C)cc(C)cc23)cc1,-40.2,-9.5,?,11.7µM*
CCCCN1c2cc(C)c(O)cc2C(C(=O)OCC)C1C (stereo unspecified),-16.8,1.4,45.7%,2.08µM*
O=C(Cc1ccccc1[N+](=O)[O-])NCc1ccccc1Cl,95.4*,54.5*,212.0%,75.4%
N#Cc1nc(-c2ccco2)oc1NCc1ccc(F)cc1,33.7,11.6,/,19.2%
COc1cccc(NC(C)C(=O)Nc2cc([N+](=O)[O-])ccc2Cl)c1 (stereo unspecified),8.4,14.5,14.7µM*,-25.8%
COc1cc(C2NC(=O)CCC2[N+](=O)[O-])cc(OC)c1OC (stereo unspecified),-16.5,1.8,-6.1%,-20.4%
O=C(Nc1nnc(CC2=CCCCC2)s1)c1cccs1,100.0*,29.7*,/,58.8%
CCn1c(C(=O)O)c(CC(=O)Nc2cccc(C(F)(F)F)c2)c2ccccc21,-1.5,-3.7,0.738µM*,-6.7%
Clc1ccc(-c2nc3cnccn3c2NC2CCCC2)cc1,-13.0,-2.4,-25.8%,/
COc1ccc(CC(=O)OCC(=O)N2CCCc3ccccc32)cc1OC,/,/,2.7%,17.7%
Cn1c(=O)c2c(ncn2Cc2cccc(Cl)c2)n(C)c1=O,11.7,9.0,0.928µM*,?
COc1ccccc1C(=O)Nc1cc(Cl)ccc1O,-14.3,-5.4,?,?
O=C(c1ccc(S(=O)(=O)c2ccc(F)cc2)c([N+](=O)[O-])c1)N1CCCCCC1,-5.7,-3.6,-17.4%,3.29µM*
CN(C)c1ccc(C(=O)OCC(=O)N2CCCCCC2)cc1,105.9*,35.8*,119.6%,92.8%
O=C(NCc1ccccc1Cl)c1ccc(-c2ccccc2)cc1,46.9*,22.3*,?,18.5%
SMILES,Shiga toxin inh,CHX counter,Pf growth 96h,Pf growth 48h
O=C(CSc1ccccc1)NNC(=O)c1ccccc1O,22.8,22.9,?,10.0%
Cc1cccc(CCNC(=O)CC2C(=O)NCCN2CC2CCCCC2)n1 (stereo unspecified),-6.6,-3.7,?,?
COc1ccccc1NC(=O)C1=C(C)NC2=C(C(=O)CC(c3ccc(OC)c(OC)c3)C2)C1c1coc2ccccc2c1=O (stereo unspecified),6.8,-2.3,0.0%,11.7µM*
COc1ccc(NC(=O)N2CCc3ccccc3C2)c(OC)c1,36.3*,16.5*,38.4%,2.8%
CC(C)NCC(O)COCCOc1ccc(Br)cc1 (stereo unspecified),-3.3,-2.1,-17.0%,-9.7%
CCc1ccc(-c2ccc(SCC(=O)Nc3nnc(C)s3)nn2)cc1,79.7*,20.8,52.5%,144.9%
O=C(Nc1ccccc1N1CCOCC1)c1cccc(NS(=O)(=O)c2ccc(F)c(F)c2)c1,2.7,-2.5,20.5%,-17.3%[5.75 µM]
CC1(C)C(=O)CC[C@@]2(C)[C@H]1CC[C@@]1(C)CC3=C(CC[C@@H]12)[C@@]1(C)CCC(=O)C(C)(C)[C@@H]1CC3,/,/,?,11.7µM*
CC(=O)c1c(C)cc(C)c(CSc2ccccn2)c1C,17.5,5.3,?,-21.9%
Cc1cc(C)c2oc(-c3ccc(C)c(NC(=S)NC(=O)c4cccs4)c3)nc2c1,38.8*,17.5*,?,74.3%
CCOC(=O)c1cnc(SCC#N)nc1N,12.9,7.2,10.2%,-2.9%
CC(CCc1ccccc1)NS(=O)(=O)c1ccc(Cl)c(C(=O)O)c1 (stereo unspecified),-5.8,-9.1,29.0%,-3.0%
Cc1cc(C)n(CCNC(=O)c2cc(COc3ccc(F)cc3Cl)on2)n1,2.5,3.6,30.3%,-8.8%
Cc1[nH]c2ccccc2c(=O)c1SC(F)(F)C(F)C(F)(F)F (stereo unspecified),12.9,-2.7,3.29µM*,0.828µM*
COc1ccc(N2CC(C(=O)N3CCN(c4ccccc4F)CC3)CC2=O)cc1 (stereo unspecified),-2.9,-2.8,26.8%,9.2%
COC(=O)c1sc(NC(=O)COc2ccccc2)nc1C,27.8,23.0*,?,/
COc1ccc(NS(=O)(=O)c2cccc(C(=O)NCC(c3ccco3)N3CCCC3)c2)cc1 (stereo unspecified),/,/,14.7µM*,?
